Results taken from PubChem BioAssay (NCI).
About 83,000 compounds went through this panel and 20% of them were active in at least one assay; those are over-represented in the sample as a whole.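 Treatment: one concentration, 48 hours, 96-well format. Scoring: percent growth, with anything below 10 considered active.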 A number with no mark means an inactive call. Calls of active or inactive are those of the source.

Tests used:
Assay in all cases: NCI-60 one-dose screen, 48 h (100 = growth as untreated, 0 = no growth, -100 = all killed)
Details in all cases: 10 µM unless noted
[1] = test system: SR leukemia
[2] = test system: RPMI-8226 leukemia
[3] = test system: OVCAR-8 ovarian
[4] = test system: OVCAR-5 ovarian
[5] = test system: OVCAR-4 ovarian
[6] = test system: SK-OV-3 ovarian
[7] = test system: IGROV1 ovarian
[8] = test system: HS 578T breast
[9] = test system: NCI/ADR-RES ovarian
[10] = test system: OVCAR-3 ovarian

SMILES | growth [1] | growth [2] | growth [3] | growth [4] | growth [5] | growth [6] | growth [7] | growth [8] | growth [9] | growth [10]
CCCCOc1ccc(S(=O)(=O)N2CCN(c3nc(C)cc(N4CCOCC4)n3)CC2)cc1 | 42.4% | 3.95% (active) | 45% | 50.4% | 49% | -11.6% (active) | 7.73% (active) | 63.6% | 25.4% | 
NS(=O)(=O)c1ccc(Nc2nc(Nc3ccccc3)nc(N3N=C(c4ccc(Cl)cc4)CC3c3ccc(Cl)cc3)n2)cc1 (centres undefined) | 5.52% (active) | 37.1% | 68.4% | 43.2% | 49.5% | 64.9% | 34.3% | 78.8% | 62.4% | 
CC1(C)CC[C@]2(C(=O)O)CC[C@]3(C)C(=CC[C@@H]4[C@@]5(C)CC[C@H](NOCCCN)C(C)(C)[C@@H]5CC[C@]43C)[C@@H]2C1 | -8% (active) | 34.7% | 95.2% | 100% | 95.2% | 95.8% |  | 87.1% | 99.4% | 95.6%
CC(=C(c1ccc(OCCN(C)C)cc1)c1ccc(OCCN(C)C)cc1)c1ccc(Cl)cc1 | -36.1% (active) | -42.7% (active) | -46.9% (active) | -69% (active) | -17.4% (active) | 77.5% |  | -32.5% (active) | -49.8% (active) | -55.5% (active)
COc1ccccc1/C=C/C(=O)c1nnn(-c2ccc(F)cc2)c1C | 13.2% | 20.9% | 44.9% | 89.5% | 59.2% | 95.8% | 45.6% | 78.3% | 34.3% | 
CC(=C(c1ccc(OCCN2CCCC2)cc1)c1ccc(OCCN2CCCC2)cc1)c1ccc(Cl)cc1 | -45.8% (active) | -54.8% (active) | -6.74% (active) | -16% (active) | -11.2% (active) | 85.8% |  | -31.2% (active) | -12% (active) | -20.8% (active)
CC(C)(C)c1cc(NC(=O)Nc2ccc(-c3cn4c5c(sc4n3)CCc3c[nH]cc3-5)cc2)no1 | 2.1% (active) | -18.6% (active) | 32.7% | 47.7% | 49% | 33.7% | 38% | -10.4% (active) | 29% | 
COc1ccccc1N1CCN(C2=C(Cl)C(=O)c3ncccc3C2=O)CC1 | 12.4% | 79.4% | 90.5% | 114% | 85.7% | 90.5% | 86.3% | 87.2% | 81.7% | 
O=C(N/N=C/c1cc2ccccc2nc1Cl)c1cc(-c2nc3ccccc3[nH]2)nc2ccccc12 | 83.6% | 82.7% | 96.3% | 106% | 86.3% | 106% | 87.5% | 108% | 93.3% | 
O=C(NCCNc1cc(-c2cn(-c3ccccc3)nc2-c2cccc(O)c2)ccn1)Nc1cc(C(F)(F)F)cc(C(F)(F)F)c1 | 81.3% | 94.7% | 98.5% | 97.3% | 91.6% | 104% | 82.2% | 93.9% | 91.9% | 
Brc1cc(-c2cc(-c3ccc4c(c3)OC=CO4)[nH]n2)cs1 | 60.9% | 81% | 99.4% | 115% | 97% | 86% | 66.1% | 90% | 65.4% | 
C#C[C@]1(O)CC[C@H]2[C@@H]3CC=C4c5sc(NCc6ccccc6)nc5CC[C@]4(C)[C@H]3CC[C@@]21C | 3.34% (active) | -25.3% (active) | 65.2% | 84% | 73.6% | -10% (active) | 76.8% | -4.78% (active) | 72.4% | 
NCCNC(=O)c1cccc(COc2ccccc2NC(=O)c2cc(Cl)c(Cl)[nH]2)c1 | 8.2% (active) | 101% | 92.1% | 96.8% | 97.7% | 111% |  | 103% | 101% | 109%
CN1CCN(c2ccc(Nc3nc(NCCCNS(=O)(=O)c4ccccc4)c4sccc4n3)cc2)CC1 | 2.4% (active) | 14.6% | 65.8% | 78.3% | 56.5% | 122% |  | 80.3% |  | 74.3%
CCC(=C(c1ccc(OCCN2CCCCCC2)cc1)c1ccc(OCCN2CCCCCC2)cc1)c1ccc(Cl)cc1 | -5.89% (active) | -29.7% (active) | 2.46% (active) | 58.3% | 47.2% | 96.7% |  | -51% (active) | 29.4% | 30.8%
CSc1ccc(/C(=N/N=C(N)N)c2ccc(F)cc2)cc1 | -13.8% (active) | 5.69% (active) | 11.9% | 43.9% | 57% | 45.3% |  | -1.22% (active) | 4.1% (active) | 27.5%
OCC(Nc1ncnc2ccc(-c3cnc4cnccn34)cc12)c1ccccc1 (centres undefined) | 73.5% | 62.5% | 79.7% | 83.8% | 63.7% | 80.9% |  | 84.1% | 90.3% | 71.9%
Cn1c2nc3ccccc3c-2cc2ccccc21 | 18.7% | 54.9% | 32.8% | 48% | 50% | 48.9% | -10.8% (active) | 55.9% | 42.6% | 
NC1CC2(CCN(c3cnc(C(=O)Nc4cc(F)cc5cccnc45)cn3)CC2)C1 | 3.71% (active) | 61.1% | 94.6% | 85.9% | 95.2% | 107% |  | 94.2% | 89.2% | 85.2%
Fc1ccc(-c2cn3c(-c4c[nH]c5ccc(Br)cc45)csc3n2)cc1 | 88.7% | 77.8% | 74.8% | 73.8% | 34.3% | 84.4% | 63.7% | 14% | 48.7% | 
COc1ccc(/C=N/NC(=O)CSc2nc(-c3cnccn3)cc(-c3cccs3)c2C#N)cc1 | 65.3% | 48.3% | 61.4% | 103% | 92.6% | 75.6% |  | 64.6% | 65.8% | 90.6%
COc1ccc([C@H]2C(=O)N(c3cc(OC)c(OC)c(OC)c3)[C@@H]2c2ccc(OC)c(O)c2)cc1 | 11.4% | 22.2% | 5.81% (active) | 34.6% | 63.5% | 27.5% | 28.2% | 2.75% (active) | 10.4% | 
COc1ccc(/C(=N\N=C(N)N)c2ccc(Cl)cc2)cc1OC | 42.7% | 70.4% | 87.2% | 78.2% | 88.4% | 78.5% | 51.5% | 67.5% | 99.3% | 
NNc1nnc2nc(Nc3ccccc3)nc(Nc3ccc(S(N)(=O)=O)cc3)n12 | 93.3% | 99.4% | 107% | 103% | 112% | 113% |  | 99.6% | 99.6% | 110%
CCOC(=O)c1c(NC(=O)c2ccc(C(F)(F)F)cc2)sc2c(CN3CCN(C)CC3)c(O)ccc12 | -56.9% (active) | -42% (active) | -56.2% (active) | -52.6% (active) | -53.8% (active) | -4.72% (active) |  | -17.8% (active) | -63.2% (active) | -68.9% (active)
C#C[C@]1(O)CC[C@H]2[C@@H]3CC=C4c5sc(Nc6cccc(F)c6)nc5CC[C@]4(C)[C@H]3CC[C@@]21C | 1.48% (active) | -31.8% (active) | 43.8% | 57.5% | 44.5% | -10.6% (active) |  | -7.5% (active) |  | 27.4%
N#Cc1c(-c2cccs2)cc(-c2cnccn2)nc1SCC(=O)N/N=C/c1ccccc1 | 55.9% | -23.7% (active) | 43.4% | 87.2% | 3.09% (active) | 106% |  | 40.7% | 37% | 27.7%
CCOC(=O)C1=C(C)NC(C)=C(C(=O)OC(C)C)C1c1cccc(C#N)c1 (centres undefined) | 90.9% | 108% | 103% | 99.1% | 104% | 132% |  | 98% | 95% | 105%
CCC1=Cc2c(OC)cccc2OC12C=Cc1c(OC)cccc1O2 (centres undefined) | 15.2% | 25.2% | 24.3% | 36.5% | 76.7% | 56.5% | 29.8% | 28.4% | -24.2% (active) | 
